Compounds with a hit are over-represented: about 3.5% of the library has one in this group of screens.
FBA Mtb inh – Mtb fructose-bisphosphate aldolase inhibition | purified M. tuberculosis FBA, fluorescence read-out | inhibition, % at 1 µM | 2.3% of 360,000 active; in the data active means inhibition above about 27%;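 further: 0% = vehicle and 100% = reference inhibitor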
UGM FP inh – blocks M. tuberculosis UGM enzyme. P9WIQ1. purified UGM, fluorescence polarization probe displacement. inhibition, % at 10 µM. 0.06% of 320,000 active. AID 504406; in the data active means inhibition above about 10%, passing the limit was not always enough
FadD28 binding – inhibitors of Mycobacterium tuberculosis FadD28 bisubstrate binding | FadD28 bisubstrate probe binding, fluorescence polarization | inhibition, % at 12.5 µM | 0.22% of 360,000 active; in the data active means inhibition above about 8.5%, passing the limit was not always enough
Rv3671c protease – inhibitors of M. tuberculosis serine protease Rv3671c. inhibition, % at 5.96 µM. 0.048% of 320,000 active. P9WHR9; in the data active means inhibition above about 38%;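 further: extracellular domain of Rv3671c used as enzyme; 0% = enzyme with DMSO and 100% = no enzyme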
Target sequence (P9WHR9 whole entry, looked up, the tested form may be a part): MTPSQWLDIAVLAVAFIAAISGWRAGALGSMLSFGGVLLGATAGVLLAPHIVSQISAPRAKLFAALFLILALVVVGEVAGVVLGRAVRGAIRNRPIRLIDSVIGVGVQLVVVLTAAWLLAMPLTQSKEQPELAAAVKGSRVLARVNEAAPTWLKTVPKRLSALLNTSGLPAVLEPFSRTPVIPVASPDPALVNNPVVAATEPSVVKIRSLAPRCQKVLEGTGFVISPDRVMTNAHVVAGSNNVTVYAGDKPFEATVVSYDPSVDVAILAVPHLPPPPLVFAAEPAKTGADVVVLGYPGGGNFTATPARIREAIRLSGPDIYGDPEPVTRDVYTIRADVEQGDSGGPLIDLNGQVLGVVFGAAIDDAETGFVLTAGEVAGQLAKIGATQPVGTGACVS
Mtb hypoxia rep – Mtb hypoxia fluorescent reporter inhibition; 0.1% of 300,000 active; M. tuberculosis hypoxia-regulated fluorescent reporter, fluorescence; fluorescence inhibition, % (concentration not given with the values); in the data active means fluorescence inhibition mostly above about 23%, no sharp cut-off; inactive means mostly below about 17%
GDH-TPI inh – counter-screen for M. tuberculosis FBA inhibitors: GDH-TPI coupled enzymes | GDH-TPI coupled enzyme counterscreen, NADH absorbance | 1.2% of 360,000 active | inhibition, % at 4.8 µM; in the data active means inhibition above about 30%;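 further: 0% = DMSO wells and 100% = wells lacking the enzyme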
An asterisk follows results filed as active; ? = inconclusive; . = no result shown; + = active, no number.

SMILES | FBA Mtb inh | UGM FP inh | FadD28 binding | Rv3671c protease | Mtb hypoxia rep | GDH-TPI inh
COC(CNC(=O)c1cc(Sc2nnc(C)s2)nc2ccccc12)OC | -5 | 2 | -2 | 4 | 17 | 5
O=c1cc(CN2CCN(C/C=C/c3ccccc3)CC2)c2cc(O)c(-c3ccccc3)cc2o1 | 0 | -2 | -5 | 1 | 7 | 0
CC(=NNC(=O)C1COc2ccccc2O1)c1ccc(N2CCOCC2)cc1 (stereo not given) | . | . | . | . | 9 | .
Cc1oc2c(CN3CCCCC3)c(O)ccc2c(=O)c1-c1ccc(Cl)cc1 | 113* | 1 | . | 6 | 16 | 12
O=C(Cc1cc(=O)[nH][nH]1)NN=C/C=C/c1ccccc1 | . | . | . | . | -4 | .
COc1ccc(-c2cc(C(=O)N3CCN(c4ccccc4O)CC3)c3ccccc3n2)cc1 | 8 | -3 | -1 | -4 | 2 | 7
O=C(O)CCc1nn2c3ccccc3n(CC(=O)O)c2nc1=O | 24 | -4 | -2 | -8 | -3 | 19
Oc1[nH]c2ccccc2c1/C=N/c1nccs1 | -2 | 3 | 1 | -7 | . | 31*
COc1c2ccoc2c(OCC(O)C(C)(C)O)c2oc(=O)ccc12 (stereo not given) | . | . | . | . | 1 | .
Cc1c(O)ccc(C(=O)COc2ccc(F)cc2)c1O | -2 | 1 | -1 | -2 | 9 | 32*
CN(CC1CCOCC1)C(=O)CC1C(=O)NCCN1CC=Cc1ccccc1 (stereo not given) | . | . | . | . | 5 | .
COC(=O)C1=C(c2ccc(Cl)c(C(F)(F)F)c2)CC2CCC1N2C(=O)NCCNC(C)=O (stereo not given) | . | . | . | . | 6 | .
Cc1ccccc1-n1c(O)c(C=Nc2ccc3c(c2)OCO3)c(=O)[nH]c1=O | -2 | -1 | 0 | 8 | 0 | 33*
CNc1cncc(-c2cccc(C(=O)NC3CC3)c2)n1 | + | . | -1 | . | . | 23
Cc1cc2oc3cc(NCCC4CCCN4C)ccc3c(=O)c2cc1C (stereo not given) | + | 3 | -2 | -2 | 21 | 23
N#Cc1c(-c2ccc(Cl)cc2)c2c([nH]c1=O)-c1ccccc1OC2 | 184* | 1 | -1 | -11 | -10 | 21
O=C(c1ccccn1)N(Cc1cc2ccccc2[nH]c1=O)C1CCCCC1 | + | 1 | 0 | 0 | . | 10
COc1ccccc1C1c2[nH]c3ccccc3c2CCN1Cc1ccc(NC(C)=O)s1 (stereo not given) | 8 | 1 | 0 | 10 | 7 | 32*
CN(C(=O)COC(=O)c1ccccc1NCc1ccco1)c1c(N)n(Cc2ccccc2)c(=O)[nH]c1=O | 115* | 0 | -1 | -3 | 9 | 2
O=C(/C=C/c1ccc(Br)cc1)Nc1ccc(S(=O)(=O)Nc2ncccn2)cc1 | 5 | 0 | 0 | -15 | 14 | 8
CC(=O)Nc1ccccc1-c1cccc2nccn12 | 125* | . | -4 | . | . | 6
COc1ccc(C2c3c(ccc4ccccc34)Oc3ncn4nc(CON=Cc5ccccc5)nc4c32)cc1 (stereo not given) | . | . | . | . | 16 | .
Cc1ccc(-c2c(C(=O)N/N=C/c3ccc4c(c3)OCO4)nnn2-c2nonc2N)cc1 | 4 | 1 | -1 | 1 | . | 43*
CCN1CCN(Cc2c(O)ccc3c2O/C(=C\C=C\c2ccccc2OC)C3=O)CC1 | -4 | 0 | 0 | -1 | 9 | 15
COc1cc(-c2cc(C(=O)Nc3ccncc3)c3ccccc3n2)cc(OC)c1OC | -4 | -4 | -4 | -1 | 22* | 5
SMILES | FBA Mtb inh | UGM FP inh | FadD28 binding | Rv3671c protease | Mtb hypoxia rep | GDH-TPI inh
Cc1ccc2c(CN3CCN(CCO)CC3)cc(=O)oc2c1C | -1 | 1 | 0 | -4 | 2 | 2
CN1CCc2c(sc(N=Cc3ccco3)c2C(N)=O)C1 | . | . | . | . | 13 | .
CCS(=O)(=O)Nc1ccc(C2=NN(C(=O)c3ccco3)C(c3ccc(Cl)o3)C2)cc1 (stereo not given) | 5 | -1 | -1 | -10 | 4 | 50*
Cc1c(CC(=O)NCC(=O)NCC(=O)N[C@@H](Cc2ccccc2)C(=O)O)c(=O)oc2c(C)c(O)ccc12 | + | . | 1 | . | . | 12
COc1cc(OC)c(-c2sc(Nc3ccccc3)n[n+]2-c2ccc(F)cc2)cc1OC | 9 | -2 | -1 | 6 | 0 | 38*
CC1CCC2(CC1)NC(=O)N(CC(=O)Nc1cccc(S(=O)(=O)N(C)c3ccccc3)c1)C2=O (stereo not given) | 1 | . | 0 | . | . | 4
Cc1noc(/C=C/N(C)C)c1S(=O)(=O)N1CCCC(C(=O)NC(C)c2ccccc2)C1 (stereo not given) | 0 | 1 | -2 | -15 | 3 | 37*
COc1ccc(OC)c(/C=C2\Oc3cc(OCC(=O)N4CCC[C@H]4C(=O)O)ccc3C2=O)c1 | -10 | 12* | 0 | 2 | . | 24
c1ccc2c(c1)NC1(CCCC1)n1c-2nc2ccccc21 | + | 1 | 0 | 5 | 16 | 11
CCn1c(O)c(/C=N/NC(=O)c2ccccc2)c(=O)[nH]c1=S | 8 | -1 | -3 | 1 | -2 | 32*
COc1ccc(C#Cc2c(-c3ccccc3)n(-c3ccccc3)c3ccc(CO)cc23)cc1 | 113* | -1 | -1 | 2 | 9 | 33*
Cc1ccc(N/C=C(/C#N)c2ccsc2)cc1 | -2 | -2 | -2 | 3 | . | 22
CSCCC(C(=O)NCCCCCCCCCCC(=O)N1CCN(C(=O)OC(C)(C)C)CC1)n1cc(CCO)nn1 (stereo not given) | . | . | . | . | -2 | .
COc1ccc2c(C#CCCO)c(-c3ccc(S(C)(=O)=O)cc3)sc2c1 | + | -3 | -2 | -1 | 6 | 29
Cc1cc(O)c2c(C)c(CC(=O)N3CCN(C(=O)C4COc5ccccc5O4)CC3)c(=O)oc2c1 (stereo not given) | -1 | -1 | -2 | -16 | -7 | 19
O=c1oc2c3c4c(cc2s1)CCCN4CCC3 | -1 | 0 | 0 | -11 | 3 | 10
O=C(Nc1ccc(Cl)c(C(F)(F)F)c1)C1CC=CC2CCN(Cc3ccc(Cl)c(Cl)c3)C(=O)C21 (stereo not given) | . | . | . | . | 10 | .
Cc1cc(O)cc(OC2OC(CO)C(O)C(O)C2O)c1 (stereo not given) | . | . | . | . | 6 | .
CCCC1(C)Nc2ccccc2-c2nc3ccccc3n21 (stereo not given) | 179* | 3 | -3 | 3 | 11 | 21
COc1ccc(/C=N\NC(=S)SCN2C(=O)C3CCC(C)(C2=O)C3(C)C)cc1 (stereo not given) | 0 | 1 | -1 | 1 | . | 46*
CCCN1CCN(CCCNC(=O)c2cc3c(=O)oc4ccc(C)cc4c3s2)CC1 | 6 | -2 | 0 | 6 | 8 | 8
COc1ccc(-c2cc(=O)c3ccccc3[nH]2)cc1 | 12 | 1 | -4 | -6 | 7 | 11
Nc1cc(=O)[nH]c(SCC(=O)c2ccc(O)cc2O)n1 | -2 | 2 | -2 | 3 | -2 | 34*
O=[N+]([O-])c1ccc(S(=O)(=O)NN=Cc2ccco2)cc1 | . | . | . | . | -4 | .
COc1ccc2c(c1)C(=O)N1C3c4cc(Cl)ccc4OCC3C(c3ccccc3)[C@]1(C)C(=O)N2 (stereo not given in full) | . | . | . | . | -10 | .
CC(=NNC(=O)c1cc(C)oc1C)c1ccc(N2CCOCC2)cc1 | . | . | . | . | -6 | .
COc1cc(/C=N/N=C(\N)c2nonc2N)cc(OC)c1O | -2 | -1 | -2 | 9 | . | 36*
CN1c2ccccc2C(O)=C(C(=S)Nc2ccc(Cl)cc2)S1(=O)=O | 1 | 1 | ? | 7 | 1 | 48*
CC1CCCCN1Cc1ccc(-c2nnn(CC(=O)NC3CCCCC3)n2)cc1 (stereo not given) | -10 | 0 | -2 | -5 | 4 | 62*
COc1cc(NS(=O)(=O)c2ccc(N/C=C(\C#N)c3nc4cc(Cl)ccc4o3)cc2)nc(OC)n1 | 5 | 4 | -11 | -10 | -2 | 53*
